# Measurements taken from the supplement of paper PMC4022240.
# ± gives the standard deviation.
# T1: HaloTag-ATRX ADD domain (163-292)
# T1 chain: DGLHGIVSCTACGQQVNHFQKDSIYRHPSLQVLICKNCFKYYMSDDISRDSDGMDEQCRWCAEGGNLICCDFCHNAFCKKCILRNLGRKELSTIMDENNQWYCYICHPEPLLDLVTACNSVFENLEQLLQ
# Columns and labels:
# Assay in all cases: peptide microarray binding signal (635 nm), min-max normalized on array (fraction of array maximum); higher = stronger binding
# [1] = target: T1, HaloTag-ATRX ADD domain (163-292)
# How it was run: (§1)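 Within each library, mean intensities of triplicate spots were min-max scaled to give the binding signal. The spots were histone 13-mer peptide–cellulose conjugates on nitrocellulose with a Cy3 tracer, blocked overnight at 4°C. They were then probed for 1 h at 4°C using biotin-labelled HaloTag reader fusions (10 nM to 1 μM) with streptavidin-Alexa Fluor 647 or rabbit histone antibodies (1:10,000 to 1:2,000) with anti-rabbit Alexa 647, and scanned at 635 nm for signal and 532 nm for misprints on an Axon GenePix 4000B.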
# [2] = target: HaloTag-ING2 PHD (mouse Ing2 200-280)
# How it was run: as §1
# [3] = target: anti-H3K4me3 antibody ab8580
# How it was run: as §1
# [4] = target: anti-H3K9me3 antibody ab8898
# How it was run: as §1
# [5] = peptide region: H3 5-17, peptide modifications: H3R8me2s H3S10ph, binder concentration: 1:2,000 dilution
# [6] = peptide region: H3 5-17, peptide modifications: H3R8me2s H3S10ph, binder concentration: 1:10,000 dilution
# [7] = peptide region: H3 11-23, binder concentration: 1:2,000 dilution
# [8] = peptide region: H3 11-23, binder concentration: 1:10,000 dilution
# [9] = peptide region: H3 5-17, peptide modifications: H3R8me2s H3K9me2, binder concentration: 1:2,000 dilution
# [10] = peptide region: H3 5-17, peptide modifications: H3R8me2s H3K9me2, binder concentration: 1:10,000 dilution
# [11] = peptide region: H3 5-17, peptide modifications: H3R8me2s, binder concentration: 1:2,000 dilution
# [12] = peptide region: H3 5-17, peptide modifications: H3R8me2s, binder concentration: 1:10,000 dilution
# [13] = peptide region: H3 5-17, peptide modifications: H3R8me2s H3K9me3, binder concentration: 1:2,000 dilution
# [14] = peptide region: H3 5-17, peptide modifications: H3R8me2s H3K9me3, binder concentration: 1:10,000 dilution
# [15] = peptide region: H3 5-17, peptide modifications: H3S10ph H3K14me3, binder concentration: 1:2,000 dilution
# [16] = peptide region: H3 5-17, peptide modifications: H3S10ph H3K14me3, binder concentration: 1:10,000 dilution
# [17] = peptide region: H3 5-17, peptide modifications: H3S10ph, binder concentration: 1:2,000 dilution
# [18] = peptide region: H3 5-17, peptide modifications: H3S10ph, binder concentration: 1:10,000 dilution
# [19] = peptide region: H3 5-17, peptide modifications: H3T11ph H3K14ac, binder concentration: 1:2,000 dilution
# [20] = peptide region: H3 5-17, peptide modifications: H3T11ph H3K14ac, binder concentration: 1:10,000 dilution
# [21] = peptide region: H3 5-17, peptide modifications: H3T11ph, binder concentration: 1:2,000 dilution
# [22] = peptide region: H3 5-17, peptide modifications: H3T11ph, binder concentration: 1:10,000 dilution
# [23] = peptide region: H3 5-17, peptide modifications: H3S10ph H3T11ph, binder concentration: 1:2,000 dilution
# [24] = peptide region: H3 5-17, peptide modifications: H3S10ph H3T11ph, binder concentration: 1:10,000 dilution
binder,measurement,setting,value
QTARKSTGGKAPR [H3 5-17 Q T A Rme2s K Sph T G G K A P R],peptide microarray binding signal,"[1]; peptide region: H3 5-17, peptide modifications: H3R8me2s H3S10ph, binder concentration: 50 nM",0.00683 ± 0.0003
same,peptide microarray binding signal,"[1]; peptide region: H3 5-17, peptide modifications: H3R8me2s H3S10ph, binder concentration: 500 nM",0.0161 ± 0.0014
same,peptide microarray binding signal,"[2]; peptide region: H3 5-17, peptide modifications: H3R8me2s H3S10ph, binder concentration: 10 nM",0.0274 ± 0.00033
same,peptide microarray binding signal,"[2]; peptide region: H3 5-17, peptide modifications: H3R8me2s H3S10ph, binder concentration: 100 nM",0.0477 ± 0.0078
same,peptide microarray binding signal,[3]; [5],0.00423 ± 0.00039
same,peptide microarray binding signal,[3]; [6],0.00548 ± 0.00014
same,peptide microarray binding signal,[4]; [5],0.00403 ± 0.0009
same,peptide microarray binding signal,[4]; [6],0.00363 ± 0.00015
TGGKAPRKQLATK [H3 11-23 T G G K A P R K Q L A T K],peptide microarray binding signal,"[1]; peptide region: H3 11-23, binder concentration: 50 nM",0.00481 ± 0.00041
same,peptide microarray binding signal,"[1]; peptide region: H3 11-23, binder concentration: 500 nM",0.0154 ± 0.0015
same,peptide microarray binding signal,"[2]; peptide region: H3 11-23, binder concentration: 10 nM",0.00615 ± 0.00031
same,peptide microarray binding signal,"[2]; peptide region: H3 11-23, binder concentration: 100 nM",0.0175 ± 0.0019
same,peptide microarray binding signal,[3]; [7],0.000849 ± 5.7e-05
same,peptide microarray binding signal,[3]; [8],0.00097 ± 0.00013
same,peptide microarray binding signal,[4]; [7],0.00172 ± 0.00025
same,peptide microarray binding signal,[4]; [8],0.00138 ± 0.00011
QTARKSTGGKAPR [H3 5-17 Q T A Rme2s Kme2 S T G G K A P R],peptide microarray binding signal,"[1]; peptide region: H3 5-17, peptide modifications: H3R8me2s H3K9me2, binder concentration: 50 nM",0.00545 ± 0.0001
same,peptide microarray binding signal,"[1]; peptide region: H3 5-17, peptide modifications: H3R8me2s H3K9me2, binder concentration: 500 nM",0.00886 ± 0.00071
same,peptide microarray binding signal,"[2]; peptide region: H3 5-17, peptide modifications: H3R8me2s H3K9me2, binder concentration: 10 nM",0.0168 ± 0.00063
same,peptide microarray binding signal,"[2]; peptide region: H3 5-17, peptide modifications: H3R8me2s H3K9me2, binder concentration: 100 nM",0.0228 ± 0.0012
same,peptide microarray binding signal,[3]; [9],0.0112 ± 0.0011
same,peptide microarray binding signal,[3]; [10],0.0122 ± 0.002
same,peptide microarray binding signal,[4]; [9],0.0214 ± 0.0029
same,peptide microarray binding signal,[4]; [10],0.0131 ± 0.00022
QTARKSTGGKAPR [H3 5-17 Q T A Rme2s K S T G G K A P R],peptide microarray binding signal,"[1]; peptide region: H3 5-17, peptide modifications: H3R8me2s, binder concentration: 50 nM",0.00245 ± 0.00023
same,peptide microarray binding signal,"[1]; peptide region: H3 5-17, peptide modifications: H3R8me2s, binder concentration: 500 nM",0.00352 ± 0.00033
same,peptide microarray binding signal,"[2]; peptide region: H3 5-17, peptide modifications: H3R8me2s, binder concentration: 10 nM",0.00412 ± 0.00015
same,peptide microarray binding signal,"[2]; peptide region: H3 5-17, peptide modifications: H3R8me2s, binder concentration: 100 nM",0.00184 ± 6.7e-05
same,peptide microarray binding signal,[3]; [11],0.0129 ± 0.0069
same,peptide microarray binding signal,[3]; [12],0.0128 ± 0.0042
same,peptide microarray binding signal,[4]; [11],0.00237 ± 0.00021
same,peptide microarray binding signal,[4]; [12],0.00415 ± 0.00028
QTARKSTGGKAPR [H3 5-17 Q T A Rme2s Kme3 S T G G K A P R],peptide microarray binding signal,"[1]; peptide region: H3 5-17, peptide modifications: H3R8me2s H3K9me3, binder concentration: 50 nM",0.00251 ± 0.00011
same,peptide microarray binding signal,"[1]; peptide region: H3 5-17, peptide modifications: H3R8me2s H3K9me3, binder concentration: 500 nM",0.00471 ± 9.5e-05
same,peptide microarray binding signal,"[2]; peptide region: H3 5-17, peptide modifications: H3R8me2s H3K9me3, binder concentration: 10 nM",0.00979 ± 0.00031
same,peptide microarray binding signal,"[2]; peptide region: H3 5-17, peptide modifications: H3R8me2s H3K9me3, binder concentration: 100 nM",0.0103 ± 0.00024
same,peptide microarray binding signal,[3]; [13],0.0199 ± 0.0017
same,peptide microarray binding signal,[3]; [14],0.0138 ± 0.0027
same,peptide microarray binding signal,[4]; [13],0.094 ± 0.0025
same,peptide microarray binding signal,[4]; [14],0.0691 ± 0.0084
QTARKSTGGKAPR [H3 5-17 Q T A R K Sph T G G Kme3 A P R],peptide microarray binding signal,"[1]; peptide region: H3 5-17, peptide modifications: H3S10ph H3K14me3, binder concentration: 50 nM",0.005486 ± 5.1e-05
same,peptide microarray binding signal,"[1]; peptide region: H3 5-17, peptide modifications: H3S10ph H3K14me3, binder concentration: 500 nM",0.0236 ± 0.0018
same,peptide microarray binding signal,"[2]; peptide region: H3 5-17, peptide modifications: H3S10ph H3K14me3, binder concentration: 10 nM",0.0113 ± 0.0025
same,peptide microarray binding signal,"[2]; peptide region: H3 5-17, peptide modifications: H3S10ph H3K14me3, binder concentration: 100 nM",0.014 ± 0.0073
same,peptide microarray binding signal,[3]; [15],0.0516 ± 0.0021
same,peptide microarray binding signal,[3]; [16],0.0433 ± 0.025
same,peptide microarray binding signal,[4]; [15],0.132 ± 0.038
same,peptide microarray binding signal,[4]; [16],0.0759 ± 0.013
QTARKSTGGKAPR [H3 5-17 Q T A R K Sph T G G K A P R],peptide microarray binding signal,"[1]; peptide region: H3 5-17, peptide modifications: H3S10ph, binder concentration: 50 nM",0.00589 ± 6.1e-05
same,peptide microarray binding signal,"[1]; peptide region: H3 5-17, peptide modifications: H3S10ph, binder concentration: 500 nM",0.0117 ± 0.0012
same,peptide microarray binding signal,"[2]; peptide region: H3 5-17, peptide modifications: H3S10ph, binder concentration: 10 nM",0.00955 ± 0.00078
same,peptide microarray binding signal,"[2]; peptide region: H3 5-17, peptide modifications: H3S10ph, binder concentration: 100 nM",0.0203 ± 0.002
same,peptide microarray binding signal,[3]; [17],0.00142 ± 0.0001
same,peptide microarray binding signal,[3]; [18],0.0024 ± 0.00015
same,peptide microarray binding signal,[4]; [17],0.000785 ± 1.3e-05
same,peptide microarray binding signal,[4]; [18],0.0011 ± 1.1e-05
QTARKSTGGKAPR [H3 5-17 Q T A R K S Tph G G Kac A P R],peptide microarray binding signal,"[1]; peptide region: H3 5-17, peptide modifications: H3T11ph H3K14ac, binder concentration: 50 nM",0.00514 ± 0.00023
same,peptide microarray binding signal,"[1]; peptide region: H3 5-17, peptide modifications: H3T11ph H3K14ac, binder concentration: 500 nM",0.015 ± 0.0014
same,peptide microarray binding signal,"[2]; peptide region: H3 5-17, peptide modifications: H3T11ph H3K14ac, binder concentration: 10 nM",0.00597 ± 0.00044
same,peptide microarray binding signal,"[2]; peptide region: H3 5-17, peptide modifications: H3T11ph H3K14ac, binder concentration: 100 nM",0.0333 ± 0.0053
same,peptide microarray binding signal,[3]; [19],0.000868 ± 6.7e-05
same,peptide microarray binding signal,[3]; [20],0.000685 ± 1.9e-05
same,peptide microarray binding signal,[4]; [19],0.00394 ± 0.0008
same,peptide microarray binding signal,[4]; [20],0.00156 ± 3e-05
QTARKSTGGKAPR [H3 5-17 Q T A R K S Tph G G K A P R],peptide microarray binding signal,"[1]; peptide region: H3 5-17, peptide modifications: H3T11ph, binder concentration: 50 nM",0.0138 ± 0.005
same,peptide microarray binding signal,"[1]; peptide region: H3 5-17, peptide modifications: H3T11ph, binder concentration: 500 nM",0.014 ± 0.0037
same,peptide microarray binding signal,"[2]; peptide region: H3 5-17, peptide modifications: H3T11ph, binder concentration: 10 nM",0.0156 ± 0.0015
same,peptide microarray binding signal,"[2]; peptide region: H3 5-17, peptide modifications: H3T11ph, binder concentration: 100 nM",0.0409 ± 0.0057
same,peptide microarray binding signal,[3]; [21],0.0044 ± 0.0008
same,peptide microarray binding signal,[3]; [22],0.00553 ± 0.00047
same,peptide microarray binding signal,[4]; [21],0.00195 ± 7.3e-05
same,peptide microarray binding signal,[4]; [22],0.00254 ± 0.00012
QTARKSTGGKAPR [H3 5-17 Q T A R K Sph Tph G G K A P R],peptide microarray binding signal,"[1]; peptide region: H3 5-17, peptide modifications: H3S10ph H3T11ph, binder concentration: 50 nM",0.00295 ± 9.8e-05
same,peptide microarray binding signal,"[1]; peptide region: H3 5-17, peptide modifications: H3S10ph H3T11ph, binder concentration: 500 nM",0.00695 ± 0.00038
same,peptide microarray binding signal,"[2]; peptide region: H3 5-17, peptide modifications: H3S10ph H3T11ph, binder concentration: 10 nM",0.00346 ± 9.7e-05
same,peptide microarray binding signal,"[2]; peptide region: H3 5-17, peptide modifications: H3S10ph H3T11ph, binder concentration: 100 nM",0.016 ± 0.0014
same,peptide microarray binding signal,[3]; [23],0.000302 ± 3.1e-06
same,peptide microarray binding signal,[3]; [24],0.000285 ± 3.1e-06
same,peptide microarray binding signal,[4]; [23],0.00107 ± 0.00014
same,peptide microarray binding signal,[4]; [24],0.000461 ± 8.7e-06
